# From PubChem BioAssay
# PME-1 primary: PME-1 inhibitors via competitive probe labeling, primary screen, biochemical, fluorescence polarization, FP-Rh probe, HTS. recombinant PME-1. inhibition, % at 5.9 µM. actives 0.53% (n = 320,000). AID 2130, 2009;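 active means inhibition above the campaign mean of all compounds plus 3 SD, cut at about 26% in these data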;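 further: competitive labeling of PME-1 active site by serine hydrolase directed probe; inhibitors block probe labeling so polarization falls and inhibition rises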
# PAFAH2 FP inh: PAFAH2 enzyme inhibitors, primary screen, biochemical, fluorescence polarization, human | inhibition, % at 3.39 µM | recombinant PAFAH2, FP-rhodamine activity probe | Platelet-activating factor acetylhydrolase 2, cytoplasmic (Homo sapiens), Q99487 | actives 0.99% (n = 340,000);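 active means inhibition above the mean over all tested compounds plus 3 SD, cut at about 30% in these data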;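 further: inhibitors block probe labeling of enzyme so polarization drops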
# Fam108B inh: mouse Fam108B serine hydrolase inhibitors, primary screen, counter-screen for RBBP9 inhibitor project, biochemical, fluorescence polarization; actives 0.33% (n = 300,000); recombinant Fam108B, FP-Rh probe fluorescence polarization; inhibition, % at 9.51 µM;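 active means inhibition above the screen mean inhibition plus 3 SD, computed separately per campaign, cut at about 18% in these data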;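 further: inhibitors lower polarization as less probe binds the enzyme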
# PAFAH1B2 FP inh: PAFAH1B2 enzyme inhibitors, primary screen, biochemical, fluorescence polarization, human; AID 492953, 2010; inhibition, % at 3.39 µM; recombinant PAFAH1B2, FP-rhodamine activity probe; actives 1.2% (n = 340,000); Platelet-activating factor acetylhydrolase IB subunit alpha2 (Homo sapiens), P68402;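 active means inhibition above the mean of all tested compounds plus 3 SD, cut at about 24% in these data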
# pPAFAH inh: pPAFAH enzyme inhibitors, primary screen, biochemical, fluorescence polarization, human; Platelet-activating factor acetylhydrolase (Homo sapiens), Q13093; recombinant pPAFAH, FP-rhodamine probe fluorescence polarization; inhibition, % at 3.39 µM; actives 1.5% (n = 330,000);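 active means inhibition above the mean inhibition across the screen plus 3 SD, cut at about 25% in these data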;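 further: inhibitors block binding of the rhodamine activity-based probe so polarization drops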
# Target sequence (Q13093 whole entry, looked up): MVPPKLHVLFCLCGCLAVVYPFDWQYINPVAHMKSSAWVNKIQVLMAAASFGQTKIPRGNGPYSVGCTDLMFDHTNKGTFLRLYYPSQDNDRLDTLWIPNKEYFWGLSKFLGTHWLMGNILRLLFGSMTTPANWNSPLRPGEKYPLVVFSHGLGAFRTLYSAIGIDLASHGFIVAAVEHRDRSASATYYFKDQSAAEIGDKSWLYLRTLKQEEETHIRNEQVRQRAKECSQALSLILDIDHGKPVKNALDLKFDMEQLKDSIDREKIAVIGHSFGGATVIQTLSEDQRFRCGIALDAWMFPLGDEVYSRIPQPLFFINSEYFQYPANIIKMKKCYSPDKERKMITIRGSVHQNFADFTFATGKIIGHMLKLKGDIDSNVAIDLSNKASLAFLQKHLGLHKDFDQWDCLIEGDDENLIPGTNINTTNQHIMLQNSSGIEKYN
# PAFAH1B3 FP inh: PAFAH1B3 enzyme inhibitors, primary screen, biochemical, fluorescence polarization, human; Platelet-activating factor acetylhydrolase IB subunit alpha1 (Homo sapiens), Q15102; recombinant PAFAH1B3, FP-rhodamine probe; inhibition, % at 3.39 µM; actives 0.28% (n = 340,000); AID 492972, 2010;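 active means inhibition above the screen-wide average of all tested compounds plus 3 SD, cut at about 25% in these data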
# pPAFAH confirm: pPAFAH (PLA2G7) enzyme inhibitors, confirmation, biochemical, fluorescence polarization, human. shares compounds with pPAFAH inh. recombinant pPAFAH, FP-Rh probe fluorescence polarization. inhibition, % at 3.39 µM. actives 72% (n = 2,300);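 active means mean inhibition of the triplicate above the hit cutoff set for the earlier primary screen, cut at about 25% in these data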
# A number is an active result; . = inactive; / = not tested or not shown. Hits are enriched below; roughly 2.8% of the tested compounds scored in any of these assays.
SMILES,PME-1 primary,PAFAH2 FP inh,Fam108B inh,PAFAH1B2 FP inh,pPAFAH inh,PAFAH1B3 FP inh,pPAFAH confirm
O=C(COC(=O)c1cnccn1)c1ccc(Cl)cc1,.,.,.,.,.,.,/
Cc1cc(C)n2c(SC/C(O)=C(\C#N)c3nc4ccccc4[nH]3)nnc2n1,.,.,.,.,35,.,.
COc1cc(C(=S)N2CCOCC2)cc(OC)c1OS(=O)(=O)c1ccc(C)cc1,.,.,.,.,.,.,/
Nc1ccc2c(c1)-c1ccccc1S(=O)(=O)N2,.,.,.,.,65,.,.
CCCCn1c(N)c(N(CCC(C)C)C(=O)C2=NN(c3cc(C)ccc3C)C(=O)CC2)c(=O)[nH]c1=O,.,.,.,.,.,.,/
N#CC1=C(N)n2c(s/c(=C\c3ccco3)c2=O)=C(C#N)C1c1ccco1 (centres undefined),.,.,.,.,53,.,.
N=C1C(c2nc3ccccc3s2)=C(O)CN1C1CCCCC1,.,.,.,.,.,.,/
CCc1ccc(NC(=O)Nc2cc(C(=O)NCC3CCCO3)ccc2N2CC3CC(C2)c2cccc(=O)n2C3)cc1 (centres undefined),.,.,.,.,87,.,94
S=C(Nc1ccccc1)N1CCOCCOCCN(C(=S)Nc2ccccc2)CCOCCOCC1,.,.,.,.,.,.,/
CC(=O)NC(c1cccs1)c1cc([N+](=O)[O-])c2cccnc2c1O (centres undefined),34,.,.,.,49,.,46
Oc1cccc(C=Nc2cccc3ccccc23)c1O,.,.,.,.,76,28,.
COc1ccccc1C1C2=C(CC(C)(C)CC2=O)Nc2nnnn21 (centres undefined),.,.,.,.,.,.,/
COC/C=C/C1=CC2=CC(=O)C(C)(OC(=O)c3cccs3)C(=O)C2=CO1 (centres undefined),.,/,.,/,.,/,/
Cc1ccnc(NS(=O)(=O)c2ccc(NC(=O)Cc3ccc(Br)cc3)cc2)n1,.,.,.,.,.,.,/
CC(C)COC(=O)COc1cc(Cl)c(Cl)cc1Cl,.,/,/,/,.,/,/
CC(C)C[C@@H](CSc1ccccc1)N1CCN(CC(C)C)CCC1=O,.,.,.,.,.,.,/
CCOc1ccc(N2CC(C(=O)NCC(=O)Nc3ccc(F)c(F)c3F)CC2=O)cc1 (centres undefined),.,.,/,.,.,.,/
COc1cc(Cl)c(C)cc1NC(=O)COC(=O)C1CC1C (centres undefined),/,.,/,.,.,.,/
CC(=O)CN1Cc2ccccc2/C1=N\C(=O)Nc1ccccc1,.,.,.,.,71,.,.
CCCCOc1cc(NCc2ccccc2)c2ncn(C(C)C)c2c1,/,.,/,.,36,.,39
Nc1nc(-c2cc(-c3ccccc3)no2)cs1,.,.,.,.,.,.,/
CNc1ccc(Br)cc(C(=O)/C=C/c2cc(OC)ccc2OC)c1=O,.,.,.,.,38,.,.
COc1ccc(-c2csc(NS(=O)(=O)c3ccc([N+](=O)[O-])cc3)n2)cc1,.,.,.,.,38,.,45
N#Cc1sc2nc(-c3ccccc3)cc(-c3ccco3)c2c1N,.,.,.,.,43,34,.
CCCNC(=O)C(Cc1ccc(Cl)cc1)NC(=O)c1ccc(-c2ccccc2)cc1 (centres undefined),.,.,/,.,.,.,/
SMILES,PME-1 primary,PAFAH2 FP inh,Fam108B inh,PAFAH1B2 FP inh,pPAFAH inh,PAFAH1B3 FP inh,pPAFAH confirm
CCOc1ccc(N2CCc3c(C)nc(SC)nc32)cc1,.,.,.,.,.,.,/
COc1ccccc1CNC(=O)COC(=O)c1ccco1,/,.,/,.,.,.,/
CCN(CC)S(=O)(=O)c1ccc(N2CCOCC2)c(NC(=O)c2ccc(=O)[nH]c2)c1,/,.,/,.,.,.,/
COc1cc([N+](=O)[O-])ccc1NC(=O)CN1C(=O)NC2(CCCCC2C)C1=O (centres undefined),/,.,/,.,/,.,/
Cc1cccc(C)c1NC(=O)NC1(C(=O)N2CCCC2)CCCCC1,.,.,.,.,.,.,/
Cc1ccccc1Oc1ccc(-c2nc(N)nc(N)n2)cc1,.,.,.,.,39,.,.
Cc1cc(/C=C(\C#N)C(=O)OCC(=O)NC(=O)NC(C)(C)C)c(C)n1CCC(C)C,.,.,.,.,.,.,/
CN(C)/C=C/C(=O)/C=C/c1ccc(Cl)cc1,.,.,.,.,37,.,.
CCCCOC(=O)c1ccc(OC(=O)N2CCOCC2)cc1,.,36,.,.,94,.,97
CC(C)N(Cc1ccccc1)C(=O)COC(=O)c1cnc(Cl)c(Cl)c1,/,.,/,.,.,.,/
O=C(O)c1cc(O)c2c(c1)[C@H]([C@H]1c3cc(C(=O)O)cc(O)c3C(=O)c3c(O[C@@H]4O[C@H](CO)[C@@H](O)[C@H](O)[C@H]4O)cccc31)c1cccc(OC3O[C@H](CO)[C@@H](O)[C@H](O)[C@H]3O)c1C2=O (some centres undefined),71,90,97,77,94,80,99
Cc1oc2c(O)c(O)ccc2c(=O)c1-c1cnn(-c2ccccc2)c1,.,33,.,.,51,.,60
CC1CC1C(=O)OCC(=O)Nc1ccc(N=Nc2ccccc2)cc1 (centres undefined),.,85,.,.,69,.,65
COc1cccc2nc3cc(C)c(C)cc3nc12,.,.,.,.,42,.,.
CCCNC(=O)c1ccc(SC)cc1OC,.,.,.,.,.,.,/
CCCCN1Cc2c(nc3cc(-c4ccco4)[nH]n3c2=O)C1=O,.,32,.,.,63,.,.
COc1ccccc1/C=C/c1ccc2cccc(O)c2n1,.,.,.,.,42,.,.
CC(=O)Nc1cccc(NC(=O)CCN2C(=O)c3ccccc3S2(=O)=O)c1,.,.,.,.,53,.,.
Cc1ccc(-c2cc(-c3ccco3)c(C#N)c(=O)[nH]2)cc1,.,.,.,.,35,.,.
COc1cccc(OC)c1-c1nn2c(-c3cc(-c4ccccc4)n[nH]3)nnc2s1,.,42,.,.,37,.,46
